{"source": "PubChem BioAssay AID652115", "about": "(Broad Institute, 2013)", "note": "The campaign covered roughly 330,000 compounds. About 3,800 (1.2%) were called active. Rule as the data show it: active = inhibition above about 15%; inconclusive = no clear call, values can overlap the other calls; inactive = below that. Only a selection was taken, and actives are over-represented in it overall.", "data": [{"biological_target": "NAD-dependent protein deacylase sirtuin-5, mitochondrial (Homo sapiens) (UniProt Q9NXA8)", "sequence (Q9NXA8 whole entry, looked up)": "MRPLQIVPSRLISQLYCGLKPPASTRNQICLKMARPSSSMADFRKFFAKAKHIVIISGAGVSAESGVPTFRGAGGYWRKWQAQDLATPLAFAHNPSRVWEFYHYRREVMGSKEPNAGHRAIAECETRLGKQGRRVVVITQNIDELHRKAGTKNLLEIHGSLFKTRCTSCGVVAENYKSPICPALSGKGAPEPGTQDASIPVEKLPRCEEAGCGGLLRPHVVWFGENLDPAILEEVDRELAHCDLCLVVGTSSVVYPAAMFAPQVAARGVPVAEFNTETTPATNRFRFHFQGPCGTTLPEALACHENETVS", "experiment": "blockers of sirtuin-5 deacylase activity – biochemical, fluorescence imaging, single point, set 5, primary screen (AID 652115)", "settings": "Purified SirT5, succinyl-peptide AMC, trypsin-coupled fluorescence; at 15 µM; hits give high values", "values": [{"smiles": "CN(C)C(=O)c1ccc(-c2ccc(C3[C@@H]4CN(C(=O)Nc5ccccc5)C[C@H]3N4)cc2)cc1", "note": "(some centres undefined)", "inhibition": "-1.69% (inactive)"}, {"smiles": "C[C@@H]1CN([C@H](C)CO)C(=O)c2cc(NS(=O)(=O)c3cccs3)ccc2O[C@@H]1CN(C)Cc1ccc(C(F)(F)F)cc1", "inhibition": "2.33% (inactive)"}, {"smiles": "Cc1noc(C)c1NC(=O)N[C@H]1C=C[C@@H](CC(=O)Nc2ccccc2)O[C@H]1CO", "inhibition": "1.42% (inactive)"}, {"smiles": "CCOC(=O)N1CCN(C(=O)C[C@@H]2C[C@@]3(C(=O)OC)CC(C)(C)CC=C3N(Cc3ccco3)C2=O)CC1", "inhibition": "-1.2% (inactive)"}, {"smiles": "C=C[C@H](OC)[C@@H](O)c1ccc(OC)c(O)c1", "inhibition": "-1.66% (inactive)"}, {"smiles": "O=C(NC1CCCC1)[C@H]1[C@H](CO)[C@H]2Cn3c(ccc(-c4ccccc4F)c3=O)[C@@H]1N2C(=O)CC1CC1", "inhibition": "-18.6% (inactive)"}, {"smiles": "N#CCc1c(C#N)c(N)nc(N2CCCC2)c1C#N", "inhibition": "26.2% (active)"}, {"smiles": "O=C(Nc1ccc(C(F)(F)F)cc1)N[C@@H]1CC[C@H](CC(=O)N2CCCCC2)O[C@H]1CO", "inhibition": "-2.54% (inactive)"}, {"smiles": "C[C@H]1CN([C@@H](C)CO)S(=O)(=O)c2ccc(C3=CCCC3)cc2O[C@@H]1CN(C)Cc1ccccc1", "inhibition": "24.3% (active)"}, {"smiles": "COc1ccc2c3c([nH]c2c1)[C@H](CO)N(C(=O)c1ccncc1)CC31CCN(C(=O)c2ccncc2)CC1", "inhibition": "12.6% (inactive)"}, {"smiles": "COc1ccccc1CN1CCNC(=O)C1CC(=O)N(C)CC1CCOCC1", "note": "(centres undefined)", "inhibition": "-0.968% (inactive)"}, {"smiles": "COC(=O)C[C@@H]1C[C@@H]2c3cc(NC(=O)NC4CCCC4)ccc3O[C@@H]2[C@@H](CO)O1", "inhibition": "-3% (inactive)"}, {"smiles": "C[C@H]1CN([C@@H](C)CO)C(=O)c2cccc(NS(=O)(=O)c3cccs3)c2O[C@H]1CN(C)Cc1ccc(C(=O)Nc2ccccc2N)cc1", "inhibition": "5.63% (inactive)"}, {"smiles": "C[C@H]1CN([C@@H](C)CO)C(=O)c2cc(-c3cccnc3)cnc2O[C@@H]1CN(C)C(=O)C1CC1", "inhibition": "-5.02% (inactive)"}, {"smiles": "CO[C@@H]1CN(C)C(=O)c2cc(NC(=O)c3ccno3)ccc2OC[C@@H](C)N(S(C)(=O)=O)C[C@@H]1C", "inhibition": "0.416% (inactive)"}, {"smiles": "C[C@@H]1CN([C@@H](C)CO)C(=O)c2cc(C#CC3CCCCC3)cnc2O[C@H]1CN(C)S(=O)(=O)c1ccccc1", "inhibition": "17.9% (active)"}, {"smiles": "C[C@H]1CN([C@@H](C)CO)C(=O)c2ccccc2-c2ccccc2CO[C@H]1CN(C)C(=O)Nc1ccc(-c2ccccc2)cc1", "inhibition": "16.8% (active)"}, {"smiles": "O=C(Cc1ccc([N+](=O)[O-])cc1)NCCS(=O)(=O)N1CCN(c2ccccc2)CC1", "inhibition": "-5.2% (inactive)"}]}]}
